# From publication PMC7862700, “An all-to-all approach to the identification of sequence-specific readers for epigenetic DNA modifications on cytosine”
# Assays:
# Experiment in all cases: DAPPL (digital affinity profiling via proximity ligation, sequencing); 10 mM Tris-HCl pH 7.5, 50 mM NaCl, 1 mM DTT, 4% glycerol, room temperature, 30 min; GST-TFs on glutathione beads, 16-mer random dsDNA library, 0.1% formaldehyde crosslink after washing; high values mean tight binding
# [1] = molecular target: T1, FLI1 (Homo sapiens, UniProt Q01543 1-452); conditions: protein: recombinant; tags: N-terminal GST; dsDNA, one strand shown
# T1 sequence: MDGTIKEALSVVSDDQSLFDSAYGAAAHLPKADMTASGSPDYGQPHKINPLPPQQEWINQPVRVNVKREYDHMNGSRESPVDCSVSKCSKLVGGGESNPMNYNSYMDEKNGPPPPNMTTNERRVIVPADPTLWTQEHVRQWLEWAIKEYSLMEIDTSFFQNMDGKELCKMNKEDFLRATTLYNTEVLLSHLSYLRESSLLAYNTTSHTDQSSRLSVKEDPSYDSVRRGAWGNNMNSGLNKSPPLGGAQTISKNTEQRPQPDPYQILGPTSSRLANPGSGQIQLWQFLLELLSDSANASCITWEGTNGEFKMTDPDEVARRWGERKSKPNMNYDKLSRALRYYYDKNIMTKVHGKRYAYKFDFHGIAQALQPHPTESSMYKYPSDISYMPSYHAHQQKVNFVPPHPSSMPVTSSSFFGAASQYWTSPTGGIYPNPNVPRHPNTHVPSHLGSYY
# In short: (§1)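 Binding signal is given per hexamer as its read frequency for a factor divided by its frequency in the tag-only sample. GST-fused human transcription factors were expressed in yeast, captured on glutathione beads, barcoded with DNA and pooled with that sample, then incubated with 200 nmole of a 16-mer random double-stranded DNA library in Tris/NaCl/DTT/glycerol buffer for 30 min at room temperature. The pools were then washed, crosslinked, proximity-ligated, amplified by PCR and sequenced on an Illumina NextSeq500.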
# [2] = molecular target: T2, ELK1 (Homo sapiens, UniProt P19419 1-428); conditions: protein: recombinant; tags: N-terminal GST; dsDNA, one strand shown
# T2 sequence: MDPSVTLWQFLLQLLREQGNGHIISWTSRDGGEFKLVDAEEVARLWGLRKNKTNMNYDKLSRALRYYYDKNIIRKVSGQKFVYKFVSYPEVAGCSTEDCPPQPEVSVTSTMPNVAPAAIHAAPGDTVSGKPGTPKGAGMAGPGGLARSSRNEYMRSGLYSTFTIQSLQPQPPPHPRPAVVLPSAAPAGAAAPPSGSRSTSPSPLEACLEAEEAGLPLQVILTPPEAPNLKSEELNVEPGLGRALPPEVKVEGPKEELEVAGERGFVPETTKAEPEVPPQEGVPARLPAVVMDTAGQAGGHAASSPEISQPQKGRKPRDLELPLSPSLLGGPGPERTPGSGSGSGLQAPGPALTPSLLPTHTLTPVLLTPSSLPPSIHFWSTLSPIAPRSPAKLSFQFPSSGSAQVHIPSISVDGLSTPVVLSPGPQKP
# In short: as §1
# [3] = molecular target: T3, GABPA (Homo sapiens, UniProt Q06546 1-454); conditions: protein: recombinant; tags: N-terminal GST; dsDNA, one strand shown
# T3 sequence: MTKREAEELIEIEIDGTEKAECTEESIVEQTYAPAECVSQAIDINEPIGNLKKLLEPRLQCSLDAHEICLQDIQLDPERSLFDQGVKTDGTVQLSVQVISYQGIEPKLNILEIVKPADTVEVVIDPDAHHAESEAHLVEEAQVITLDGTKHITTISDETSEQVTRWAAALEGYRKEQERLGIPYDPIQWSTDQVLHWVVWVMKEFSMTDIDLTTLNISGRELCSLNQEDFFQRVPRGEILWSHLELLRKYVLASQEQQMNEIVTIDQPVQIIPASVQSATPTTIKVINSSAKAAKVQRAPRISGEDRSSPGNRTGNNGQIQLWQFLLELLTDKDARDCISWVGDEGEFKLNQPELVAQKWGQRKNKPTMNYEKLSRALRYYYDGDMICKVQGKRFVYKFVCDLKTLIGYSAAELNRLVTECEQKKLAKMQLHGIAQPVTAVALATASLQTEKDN
# In short: as §1
# [4] = molecular target: T4, ERG (Homo sapiens, UniProt P11308 1-479); conditions: protein: recombinant; tags: N-terminal GST; dsDNA, one strand shown
# T4 sequence: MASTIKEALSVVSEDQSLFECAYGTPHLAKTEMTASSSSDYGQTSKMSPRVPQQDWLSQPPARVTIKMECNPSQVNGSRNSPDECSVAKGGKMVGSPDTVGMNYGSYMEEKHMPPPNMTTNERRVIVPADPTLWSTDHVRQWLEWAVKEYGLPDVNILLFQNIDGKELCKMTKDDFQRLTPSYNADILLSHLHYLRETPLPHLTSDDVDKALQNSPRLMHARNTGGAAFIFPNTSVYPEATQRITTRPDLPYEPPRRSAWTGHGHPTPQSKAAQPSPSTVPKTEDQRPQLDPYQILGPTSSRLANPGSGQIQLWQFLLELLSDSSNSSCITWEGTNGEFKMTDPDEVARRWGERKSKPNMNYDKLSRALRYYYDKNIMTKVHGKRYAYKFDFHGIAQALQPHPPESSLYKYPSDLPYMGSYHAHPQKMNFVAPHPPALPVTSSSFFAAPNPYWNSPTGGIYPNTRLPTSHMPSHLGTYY
# In short: as §1
# [5] = molecular target: ELF1 (Homo sapiens, UniProt P32519 1-619); conditions: protein: recombinant; tags: N-terminal GST; dsDNA, one strand shown
# ELF1, sequence (P32519 whole entry): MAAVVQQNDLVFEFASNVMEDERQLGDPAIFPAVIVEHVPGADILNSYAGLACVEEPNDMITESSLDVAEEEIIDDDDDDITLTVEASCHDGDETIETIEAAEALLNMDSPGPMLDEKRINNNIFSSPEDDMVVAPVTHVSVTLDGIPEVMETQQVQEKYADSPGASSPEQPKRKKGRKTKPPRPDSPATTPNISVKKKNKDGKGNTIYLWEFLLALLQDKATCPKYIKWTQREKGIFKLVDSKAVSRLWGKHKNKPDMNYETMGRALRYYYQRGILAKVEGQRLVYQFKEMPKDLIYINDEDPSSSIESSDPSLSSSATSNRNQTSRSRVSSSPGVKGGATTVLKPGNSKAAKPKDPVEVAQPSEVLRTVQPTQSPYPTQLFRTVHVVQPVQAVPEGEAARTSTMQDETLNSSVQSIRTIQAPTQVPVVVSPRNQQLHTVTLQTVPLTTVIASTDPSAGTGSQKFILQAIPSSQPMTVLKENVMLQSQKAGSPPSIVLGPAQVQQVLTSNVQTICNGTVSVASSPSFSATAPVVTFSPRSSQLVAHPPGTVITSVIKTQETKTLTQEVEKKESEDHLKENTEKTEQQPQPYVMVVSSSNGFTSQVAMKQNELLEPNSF
# In short: as §1
# [6] = molecular target: T5, EHF (Homo sapiens, UniProt Q9NZC4 1-300); conditions: protein: recombinant; tags: N-terminal GST; dsDNA, one strand shown
# T5 sequence: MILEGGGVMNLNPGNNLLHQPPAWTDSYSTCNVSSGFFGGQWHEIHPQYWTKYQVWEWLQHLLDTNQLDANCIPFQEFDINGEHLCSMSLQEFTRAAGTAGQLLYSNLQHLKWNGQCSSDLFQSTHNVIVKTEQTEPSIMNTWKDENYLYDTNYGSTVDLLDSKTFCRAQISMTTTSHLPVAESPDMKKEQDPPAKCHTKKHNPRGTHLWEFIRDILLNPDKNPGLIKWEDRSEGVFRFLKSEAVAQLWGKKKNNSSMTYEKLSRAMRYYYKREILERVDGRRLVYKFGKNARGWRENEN
# In short: as §1
# [7] = molecular target: SPI1 (Homo sapiens, UniProt P17947 1-270); conditions: protein: recombinant; tags: N-terminal GST; dsDNA, one strand shown
# In short: as §1
# [8] = molecular target: SPIB (Homo sapiens, UniProt Q01892 1-262); conditions: protein: recombinant; tags: N-terminal GST; dsDNA, one strand shown
# SPIB, sequence (Q01892 whole entry): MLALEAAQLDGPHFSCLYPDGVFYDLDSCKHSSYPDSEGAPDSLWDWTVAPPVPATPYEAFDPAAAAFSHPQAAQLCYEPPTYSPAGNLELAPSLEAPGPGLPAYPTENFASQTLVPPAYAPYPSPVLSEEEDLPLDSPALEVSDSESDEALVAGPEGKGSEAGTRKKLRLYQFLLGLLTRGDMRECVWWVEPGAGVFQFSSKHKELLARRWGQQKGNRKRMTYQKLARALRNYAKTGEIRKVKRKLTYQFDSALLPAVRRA
# In short: as §1
# [9] = molecular target: T6, ELK3 (Homo sapiens, UniProt P41970 1-407); conditions: protein: recombinant; tags: N-terminal GST; dsDNA, one strand shown
# T6 sequence: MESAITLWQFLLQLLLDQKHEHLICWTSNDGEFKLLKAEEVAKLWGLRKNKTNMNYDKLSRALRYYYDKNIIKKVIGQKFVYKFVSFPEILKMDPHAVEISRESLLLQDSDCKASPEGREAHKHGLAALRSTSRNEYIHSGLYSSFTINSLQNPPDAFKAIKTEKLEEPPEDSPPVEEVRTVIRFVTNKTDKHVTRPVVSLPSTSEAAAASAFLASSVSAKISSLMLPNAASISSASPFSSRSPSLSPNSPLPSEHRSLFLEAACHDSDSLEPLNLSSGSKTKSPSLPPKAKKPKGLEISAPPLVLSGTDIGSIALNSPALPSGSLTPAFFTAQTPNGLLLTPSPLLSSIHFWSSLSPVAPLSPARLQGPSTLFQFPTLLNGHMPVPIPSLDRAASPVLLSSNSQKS
# In short: as §1
# [10] = molecular target: T7, FEV (Homo sapiens, UniProt Q99581 1-238); conditions: protein: recombinant; tags: N-terminal GST; dsDNA, one strand shown
# T7 sequence: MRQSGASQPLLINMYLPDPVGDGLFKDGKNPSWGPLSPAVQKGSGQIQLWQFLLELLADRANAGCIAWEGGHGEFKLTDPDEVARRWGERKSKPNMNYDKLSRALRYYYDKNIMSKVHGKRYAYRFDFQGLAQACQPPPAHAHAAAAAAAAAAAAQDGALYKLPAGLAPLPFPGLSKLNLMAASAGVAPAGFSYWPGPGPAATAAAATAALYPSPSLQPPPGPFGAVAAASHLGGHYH
# In short: as §1
# [11] = molecular target: ETV5 (Homo sapiens, UniProt P41161 1-510); conditions: protein: recombinant; tags: N-terminal GST; dsDNA, one strand shown
# ETV5, sequence (P41161 whole entry): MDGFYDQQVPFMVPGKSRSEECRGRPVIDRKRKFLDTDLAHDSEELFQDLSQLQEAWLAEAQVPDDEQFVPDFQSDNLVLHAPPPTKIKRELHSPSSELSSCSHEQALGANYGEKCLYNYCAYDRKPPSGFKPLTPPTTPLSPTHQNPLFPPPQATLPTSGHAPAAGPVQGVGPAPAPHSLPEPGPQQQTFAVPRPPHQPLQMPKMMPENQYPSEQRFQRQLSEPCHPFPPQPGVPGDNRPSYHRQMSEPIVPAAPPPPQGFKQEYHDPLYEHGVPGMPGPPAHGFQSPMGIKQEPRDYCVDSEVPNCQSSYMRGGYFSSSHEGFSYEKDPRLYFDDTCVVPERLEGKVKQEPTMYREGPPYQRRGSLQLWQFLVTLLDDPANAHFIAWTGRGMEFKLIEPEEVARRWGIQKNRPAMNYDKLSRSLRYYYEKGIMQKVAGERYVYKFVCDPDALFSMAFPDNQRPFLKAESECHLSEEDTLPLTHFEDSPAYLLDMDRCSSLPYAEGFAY
# In short: as §1
# [12] = molecular target: HSF1 (Homo sapiens, UniProt Q00613 1-529); conditions: protein: recombinant; tags: N-terminal GST; chain copies: 3; dsDNA, one strand shown
# HSF1, sequence (Q00613 whole entry): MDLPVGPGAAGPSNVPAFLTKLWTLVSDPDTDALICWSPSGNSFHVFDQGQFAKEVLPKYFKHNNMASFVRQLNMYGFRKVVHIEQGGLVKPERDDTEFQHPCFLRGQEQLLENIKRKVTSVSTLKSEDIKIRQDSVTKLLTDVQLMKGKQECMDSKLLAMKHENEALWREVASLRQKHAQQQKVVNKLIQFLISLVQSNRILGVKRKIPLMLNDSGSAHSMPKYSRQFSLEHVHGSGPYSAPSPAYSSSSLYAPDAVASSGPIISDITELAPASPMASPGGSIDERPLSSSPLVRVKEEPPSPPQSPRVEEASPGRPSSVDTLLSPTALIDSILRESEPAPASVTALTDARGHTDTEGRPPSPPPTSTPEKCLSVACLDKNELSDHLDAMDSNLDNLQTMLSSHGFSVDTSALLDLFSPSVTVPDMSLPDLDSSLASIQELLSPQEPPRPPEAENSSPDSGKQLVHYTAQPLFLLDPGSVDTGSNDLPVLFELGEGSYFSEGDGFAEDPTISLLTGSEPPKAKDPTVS
# In short: as §1
# [13] = molecular target: T8, SPIC (Homo sapiens, UniProt Q8N5J4 1-248); conditions: protein: recombinant; tags: N-terminal GST; dsDNA, one strand shown
# T8 sequence: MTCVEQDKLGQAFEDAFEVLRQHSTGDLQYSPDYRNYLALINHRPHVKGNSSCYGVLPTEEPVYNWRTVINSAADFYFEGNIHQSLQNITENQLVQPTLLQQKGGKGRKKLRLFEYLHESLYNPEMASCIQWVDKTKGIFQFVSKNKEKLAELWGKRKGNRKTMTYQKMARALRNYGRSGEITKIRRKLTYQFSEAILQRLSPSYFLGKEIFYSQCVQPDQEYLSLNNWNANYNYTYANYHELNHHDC
# In short: as §1
# [14] = molecular target: ELF4 (Homo sapiens, UniProt Q99607 1-663); conditions: protein: recombinant; tags: N-terminal GST; dsDNA, one strand shown
# ELF4, sequence (Q99607 whole entry): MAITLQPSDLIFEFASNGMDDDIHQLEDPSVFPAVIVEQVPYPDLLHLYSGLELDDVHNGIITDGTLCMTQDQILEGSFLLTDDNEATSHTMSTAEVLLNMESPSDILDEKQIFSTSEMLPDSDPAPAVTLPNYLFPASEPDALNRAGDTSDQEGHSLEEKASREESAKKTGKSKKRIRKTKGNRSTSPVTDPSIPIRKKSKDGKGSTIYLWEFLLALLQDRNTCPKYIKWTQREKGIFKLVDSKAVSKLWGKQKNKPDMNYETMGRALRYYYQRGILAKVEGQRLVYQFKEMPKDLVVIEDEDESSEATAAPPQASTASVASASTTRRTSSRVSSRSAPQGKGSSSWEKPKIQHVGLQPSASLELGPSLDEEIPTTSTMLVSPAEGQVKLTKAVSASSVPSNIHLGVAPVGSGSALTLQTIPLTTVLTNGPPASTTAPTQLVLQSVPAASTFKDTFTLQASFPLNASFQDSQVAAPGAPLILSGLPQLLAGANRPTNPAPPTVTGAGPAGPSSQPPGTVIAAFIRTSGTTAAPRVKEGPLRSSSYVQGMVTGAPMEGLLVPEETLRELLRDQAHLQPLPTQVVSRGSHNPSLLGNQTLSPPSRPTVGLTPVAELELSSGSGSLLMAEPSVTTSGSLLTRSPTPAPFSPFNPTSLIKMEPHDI
# In short: as §1
# [15] = molecular target: T9, ETV2 (Homo sapiens, UniProt O00321 1-342); conditions: protein: recombinant; tags: N-terminal GST; dsDNA, one strand shown
# T9 sequence: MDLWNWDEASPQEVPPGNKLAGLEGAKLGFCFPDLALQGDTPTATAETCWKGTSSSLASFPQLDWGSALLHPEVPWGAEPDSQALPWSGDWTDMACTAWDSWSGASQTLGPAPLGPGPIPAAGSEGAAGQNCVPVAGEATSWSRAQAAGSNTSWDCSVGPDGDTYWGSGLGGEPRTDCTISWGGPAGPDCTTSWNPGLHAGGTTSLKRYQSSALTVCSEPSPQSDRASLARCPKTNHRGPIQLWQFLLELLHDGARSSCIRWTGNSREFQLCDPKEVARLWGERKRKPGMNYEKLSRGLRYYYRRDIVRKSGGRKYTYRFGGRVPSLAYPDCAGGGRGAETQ
# In short: as §1
# [16] = molecular target: T10, ELF3 (Homo sapiens, UniProt P78545 1-371); conditions: protein: recombinant; tags: N-terminal GST; dsDNA, one strand shown
# T10 sequence: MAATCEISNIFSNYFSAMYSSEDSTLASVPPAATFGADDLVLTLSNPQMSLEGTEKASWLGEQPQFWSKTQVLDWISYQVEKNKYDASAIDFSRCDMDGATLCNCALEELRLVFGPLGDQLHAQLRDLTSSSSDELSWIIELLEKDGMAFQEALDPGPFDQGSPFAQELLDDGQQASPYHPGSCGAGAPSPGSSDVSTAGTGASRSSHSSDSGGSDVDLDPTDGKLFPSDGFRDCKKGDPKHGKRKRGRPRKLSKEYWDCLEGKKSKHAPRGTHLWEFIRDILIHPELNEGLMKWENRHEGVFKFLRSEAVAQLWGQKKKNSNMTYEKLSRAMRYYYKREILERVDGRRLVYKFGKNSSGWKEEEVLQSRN
# In short: as §1
# [17] = molecular target: CRX (Homo sapiens, UniProt O43186 1-299); conditions: protein: recombinant; tags: N-terminal GST; dsDNA, one strand shown
# CRX, sequence (O43186 whole entry): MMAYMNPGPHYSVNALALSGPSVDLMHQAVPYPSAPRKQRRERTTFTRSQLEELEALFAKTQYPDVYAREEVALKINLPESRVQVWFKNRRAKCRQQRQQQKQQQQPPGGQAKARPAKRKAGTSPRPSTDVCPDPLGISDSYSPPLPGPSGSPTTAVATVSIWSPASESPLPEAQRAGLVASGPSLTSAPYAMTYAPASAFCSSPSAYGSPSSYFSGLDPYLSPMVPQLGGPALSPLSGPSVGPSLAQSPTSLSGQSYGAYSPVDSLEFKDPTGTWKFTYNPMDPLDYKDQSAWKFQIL
# In short: as §1
# [18] = molecular target: ETV1 (Homo sapiens, UniProt P50549 1-477); conditions: protein: recombinant; tags: N-terminal GST; dsDNA, one strand shown
# ETV1, sequence (P50549 whole entry): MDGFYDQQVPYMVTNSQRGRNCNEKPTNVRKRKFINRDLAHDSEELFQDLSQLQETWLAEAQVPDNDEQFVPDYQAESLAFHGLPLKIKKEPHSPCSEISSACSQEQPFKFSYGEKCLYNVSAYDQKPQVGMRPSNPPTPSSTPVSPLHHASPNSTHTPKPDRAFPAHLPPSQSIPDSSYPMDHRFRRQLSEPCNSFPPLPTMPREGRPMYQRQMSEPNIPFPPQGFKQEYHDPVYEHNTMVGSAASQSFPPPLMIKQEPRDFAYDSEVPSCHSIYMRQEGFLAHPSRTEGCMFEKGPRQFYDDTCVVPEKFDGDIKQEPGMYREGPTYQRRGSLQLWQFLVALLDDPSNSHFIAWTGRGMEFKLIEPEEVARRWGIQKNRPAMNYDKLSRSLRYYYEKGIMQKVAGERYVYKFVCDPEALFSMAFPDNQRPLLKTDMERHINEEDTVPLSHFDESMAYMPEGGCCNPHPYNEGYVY
# In short: as §1
sequence,measurement,setting,value
CAAATT,binding signal,[1],"1.15 fold enrichment (6-mer frequency, TF over GST control)"
same,binding signal,[2],"1.12 fold enrichment (6-mer frequency, TF over GST control)"
same,binding signal,[3],"1.2 fold enrichment (6-mer frequency, TF over GST control)"
same,binding signal,[4],"1.16 fold enrichment (6-mer frequency, TF over GST control)"
same,binding signal,[5],"1.14 fold enrichment (6-mer frequency, TF over GST control)"
same,binding signal,[6],"1.11 fold enrichment (6-mer frequency, TF over GST control)"
same,binding signal,[7],"1.15 fold enrichment (6-mer frequency, TF over GST control)"
same,binding signal,[8],"1.08 fold enrichment (6-mer frequency, TF over GST control)"
same,binding signal,[9],"1.14 fold enrichment (6-mer frequency, TF over GST control)"
same,binding signal,[10],"1.14 fold enrichment (6-mer frequency, TF over GST control)"
same,binding signal,[11],"1.2 fold enrichment (6-mer frequency, TF over GST control)"
same,binding signal,[12],"1.17 fold enrichment (6-mer frequency, TF over GST control)"
same,binding signal,[13],"1.16 fold enrichment (6-mer frequency, TF over GST control)"
same,binding signal,[14],"1.07 fold enrichment (6-mer frequency, TF over GST control)"
same,binding signal,[15],"1.09 fold enrichment (6-mer frequency, TF over GST control)"
same,binding signal,[16],"1.17 fold enrichment (6-mer frequency, TF over GST control)"
same,binding signal,[17],"1.12 fold enrichment (6-mer frequency, TF over GST control)"
same,binding signal,[18],"1.18 fold enrichment (6-mer frequency, TF over GST control)"
